The structures appear in SMILES notation. About 83,000 compounds went through this panel and 20% of them were active in at least one assay; those are over-represented in the sample as a whole.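 Step 1: grow cells in 96-well plates. Step 2: add test compound at a single concentration. Step 3: incubate 48 h. Step 4: record percent growth.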 Unmarked numbers belong to inactive results. Activity calls are given as the source filed them. How the source made its calls: active means growth percent below 10; inactive means the rest.

Test systems include SK-MEL-2 melanoma; EKVX NSCLC; SN12C renal; UO-31 renal; TK-10 renal; ACHN renal; CAKI-1 renal; A498 renal; CCRF-CEM leukemia; MOLT-4 leukemia; SR leukemia; RPMI-8226 leukemia; OVCAR-8 ovarian; OVCAR-5 ovarian; OVCAR-4 ovarian; SK-OV-3 ovarian; IGROV1 ovarian; OVCAR-3 ovarian; HS 578T breast; NCI/ADR-RES ovarian.
Experiment in all cases: NCI-60 one-dose screen, 48 h (100 = growth as untreated, 0 = no growth, -100 = all killed)
Settings in all cases: 10 µM unless noted

For the compound `CCN1C(=O)N(CC)C2C1N=C(SCc1ccc(Cl)cc1)N2/N=C/C=C/c1ccccc1OC` (stereo not given), the growth in the assay with SK-MEL-2 melanoma is 57.7%; in the assay with EKVX NSCLC, 62.5%; in the assay with SN12C renal it was 77.8%; in the assay on UO-31 renal, 54.3%; in the assay on TK-10 renal it was 96.4%; in the assay on ACHN renal, 61.5%. Besides, the growth was 42.2% in the assay on CAKI-1 renal; 54.6% in the assay on A498 renal; 46.4% with CCRF-CEM leukemia; 55.3% in the assay with MOLT-4 leukemia; 18.4% in the assay on SR leukemia; 11.2% in the assay on RPMI-8226 leukemia. Besides, the growth in the assay on OVCAR-8 ovarian is 56.8%; in the assay with OVCAR-5 ovarian it was 98.6%; with OVCAR-4 ovarian, 69.9%; in the assay on SK-OV-3 ovarian it was 70.4%; in the assay on IGROV1 ovarian it was 78.6%; with OVCAR-3 ovarian it was 50.6%. The growth was 57.3% with HS 578T breast and 26.4% in the assay on NCI/ADR-RES ovarian.

In the case of `CCN1CCN(CCNc2nccc(-c3c(-c4ccc(F)c(OC)c4)nc4sccn34)n2)S1(=O)=O`, the growth in the assay on SK-MEL-2 melanoma was 37.7%; in the assay with EKVX NSCLC it was 88.5%; with SN12C renal, 70.8%; with UO-31 renal, 86.9%; with TK-10 renal it was 118%; in the assay with ACHN renal it was 59.6%. In addition, the growth in the assay with CAKI-1 renal was 77.5%; with A498 renal, 102%; with CCRF-CEM leukemia, 59.5%; with MOLT-4 leukemia, 81.8%; with SR leukemia, 45.3%; in the assay on RPMI-8226 leukemia, 68.7%. For the same compound, the growth in the assay with OVCAR-8 ovarian was 77.2%; in the assay on OVCAR-5 ovarian it was 114%; in the assay on OVCAR-4 ovarian, 92%; with SK-OV-3 ovarian, 87.5%; in the assay with IGROV1 ovarian, 74.4%; with OVCAR-3 ovarian it was 85.5%. The growth with HS 578T breast was 77.7%; in the assay with NCI/ADR-RES ovarian it was 103%.

As for `O=C(Nc1ncc(Cc2ccccc2)s1)c1ccc2c(c1)OCCCO2`, the growth in the assay with SK-MEL-2 melanoma was 30.6%; with EKVX NSCLC, 36.7%; in the assay with SN12C renal it was 40.4%; with UO-31 renal, 48.1%; in the assay on TK-10 renal, 55.9%; in the assay on ACHN renal, 34%. Further, the growth in the assay on CAKI-1 renal was 25.3%; in the assay with A498 renal, -2.27% (active); in the assay with CCRF-CEM leukemia, 16.2%; with MOLT-4 leukemia it was 21.4%; in the assay with SR leukemia, 7.17% (active); in the assay on RPMI-8226 leukemia it was 14.3%. In addition, the growth is 44.9% in the assay with OVCAR-8 ovarian; 47.6% in the assay on OVCAR-5 ovarian; 52.3% with OVCAR-4 ovarian; 55.2% in the assay with SK-OV-3 ovarian; 41.1% in the assay with IGROV1 ovarian; -10.5% (active) in the assay with OVCAR-3 ovarian. The growth with HS 578T breast was 49.7%; with NCI/ADR-RES ovarian, 9.35% (active).

For the compound `COc1cccc(CNc2c3ccccc3nc3ccccc23)c1`, the growth was 67.9% in the assay on SK-MEL-2 melanoma; 51.8% with EKVX NSCLC; 37.9% with SN12C renal; 27% with UO-31 renal; 51.7% in the assay with TK-10 renal; 19.1% in the assay on ACHN renal. Further, the growth with CAKI-1 renal was 35.7%; in the assay with A498 renal, 3.65% (active); in the assay with CCRF-CEM leukemia it was 30.2%; in the assay on MOLT-4 leukemia, 6.41% (active); in the assay on SR leukemia, 8.36% (active); with RPMI-8226 leukemia, 16.7%. Further, the growth is 31.9% in the assay with OVCAR-8 ovarian; 45.9% in the assay on OVCAR-5 ovarian; 43.6% with OVCAR-4 ovarian; 54.7% in the assay on SK-OV-3 ovarian; 28.3% in the assay with IGROV1 ovarian; 54.8% with OVCAR-3 ovarian. Moreover, the values for the growth with HS 578T breast and in the assay with NCI/ADR-RES ovarian were 55.6% and 37.5%, respectively.

On to `COCCn1cc(-c2csc(-c3c[nH]c4ccc(Br)cc34)n2)c2cccnc21`, for which the growth in the assay on SK-MEL-2 melanoma is 35.9%; with EKVX NSCLC, 36.9%; in the assay on SN12C renal it was 51.2%; with UO-31 renal, 27.8%; in the assay on TK-10 renal it was 36.6%; in the assay on ACHN renal, 27.2%. Further, the growth in the assay with CAKI-1 renal was 49.4%; in the assay with A498 renal, 26.7%; in the assay with CCRF-CEM leukemia, 14%; with MOLT-4 leukemia it was 8.87% (active); in the assay on SR leukemia, 17%; in the assay with RPMI-8226 leukemia, 22.2%. For the same compound, the growth in the assay on OVCAR-8 ovarian was 21.8%; in the assay on OVCAR-5 ovarian it was 55.5%; with OVCAR-4 ovarian, 31.2%; with SK-OV-3 ovarian, 47.1%; in the assay with IGROV1 ovarian it was 42.3%; in the assay on OVCAR-3 ovarian it was 39%. For the same compound, the growth in the assay with HS 578T breast is 44.5%; in the assay with NCI/ADR-RES ovarian, 10.8%.

For the compound `[2H]C([2H])([2H])Oc1ccc(F)cc1/C=C/C(=O)/C=C(/C=C/c1cc(F)ccc1OC([2H])([2H])[2H])OB(F)F`, the growth in the assay with SK-MEL-2 melanoma was 94.2%; with EKVX NSCLC, 99.7%; with SN12C renal, 67.4%; with UO-31 renal, 53.9%; with TK-10 renal it was 96.9%; in the assay with ACHN renal, 54.5%. The growth was 74.1% with CAKI-1 renal; 111% with A498 renal; 1.24% (active) in the assay with CCRF-CEM leukemia; 4.82% (active) in the assay on MOLT-4 leukemia; 22.7% with SR leukemia; 10.7% in the assay on RPMI-8226 leukemia. The growth is 19.2% in the assay on OVCAR-8 ovarian; 107% in the assay with OVCAR-5 ovarian; 74.7% with OVCAR-4 ovarian; 107% with SK-OV-3 ovarian; 87.4% in the assay on IGROV1 ovarian; 42.1% with OVCAR-3 ovarian. Also, the growth is 91.9% with HS 578T breast and 76.5% in the assay with NCI/ADR-RES ovarian.

For `CCNC(=O)Oc1ccc(/C(=C(/CC)Cc2ccccc2)c2ccc(OCCN3CCCC3)cc2)cc1`, the growth in the assay on SK-MEL-2 melanoma is 108%; in the assay with EKVX NSCLC it was 88.3%; with SN12C renal it was 92.7%; with UO-31 renal, 83.5%; with TK-10 renal, 91.2%; with ACHN renal, 95.1%. Moreover, the growth in the assay on CAKI-1 renal is 96.8%; in the assay with A498 renal, 89.3%; in the assay with CCRF-CEM leukemia it was 87.2%; with MOLT-4 leukemia, 75.9%; with SR leukemia, 75.5%; in the assay with RPMI-8226 leukemia, 77.7%. Further, the growth in the assay on OVCAR-8 ovarian is 94.1%; with OVCAR-5 ovarian it was 94.6%; in the assay with OVCAR-4 ovarian, 93.3%; with SK-OV-3 ovarian, 88.5%; in the assay with IGROV1 ovarian, 91.5%; in the assay on OVCAR-3 ovarian, 96.9%. In addition, the growth with HS 578T breast was 93.5%; with NCI/ADR-RES ovarian, 97.9%.

Turning to `O=C1Nc2ccccc2/C1=C\c1c[nH]c2ccc(Br)cc12`, the growth in the assay with SK-MEL-2 melanoma is 66.8%; with EKVX NSCLC it was 79.5%; in the assay with SN12C renal, 84.9%; with UO-31 renal, 46%; in the assay on TK-10 renal, 75.3%; in the assay on ACHN renal, 53.6%. The growth with CAKI-1 renal was 55%; in the assay with A498 renal, 108%; in the assay with CCRF-CEM leukemia it was 66.1%; in the assay on MOLT-4 leukemia, 62.1%; with SR leukemia, 72.4%; in the assay with RPMI-8226 leukemia, 73.9%. Moreover, the growth with OVCAR-8 ovarian was 79.8%; in the assay with OVCAR-5 ovarian, 80.4%; in the assay on OVCAR-4 ovarian, 54.7%; in the assay on SK-OV-3 ovarian, 66.5%; in the assay on IGROV1 ovarian, 61.5%; in the assay on OVCAR-3 ovarian it was 72.5%. Further, the growth is 82.7% in the assay with HS 578T breast and 57.7% in the assay with NCI/ADR-RES ovarian.

The record behind these values is PubChem BioAssay (NCI).
